For 69 compounds, outcome results are on record in PubChem BioAssay AID1159577 (Broad Institute, 2015).

Among all 1,300 compounds or so, about 240 (18%) were called active. Roughly 8% stayed inconclusive and do not appear here. How the calls were made is not given here. Only a sample is shown. Measured potencies and affinities stand elsewhere.

A short description of this assay: HepG2 cell cytotoxicity, dose response, cytotoxicity control, cherry-picked samples (AID 1159577). The note with it: HepG2 cytotoxicity counterscreen, plate reader; series mostly up to 19.5 µM.
For the compound `C[C@@H]1CN([C@@H](C)CO)C(=O)c2cccc(NC(=O)Nc3ccccc3)c2O[C@@H]1CN(C)C(=O)Nc1ccc(F)cc1`, the result was inactive.
As to `COc1ccc2c3c(n(C)c2c1)[C@@H](CO)N(C(=O)c1ccc(F)cc1)CC31CN(CC2CCOCC2)C1`, the result was inactive.
Take `CCCN1C[C@@H](C)[C@H](OC)CN(C)C(=O)c2ccc(NC(=O)c3cccc(F)c3)cc2OC[C@H]1C`: the outcome was inactive.
For `COc1ccc2c3c(n(C)c2c1)[C@@H](CO)N(Cc1ccc(Cl)cc1)CC31CCN(CC2CC2)CC1` the value was “inactive”; for `COc1ccc2c3c(n(C)c2c1)[C@@H](CO)N(Cc1ccccc1F)CC31CCN(CC2CC2)CC1`, “inactive”.
As to `COc1ccc2c3c(n(C)c2c1)[C@@H](CO)N(CC1CCCCC1)CC31CCN(Cc2nccs2)CC1`, the compound was called inactive.
Consider `COc1ccc2c3c(n(C)c2c1)[C@@H](CO)N(C(=O)c1ccccc1)CC31CCN(C(=O)c2ccccc2)CC1`, for which the compound was called inactive.
`COc1ccc2c3c(n(C)c2c1)[C@H](CO)N(Cc1ccccc1F)CC31CCN(CC2CC2)CC1`: the outcome was inactive.
On to `COc1ccc2c3c(n(C)c2c1)[C@H](CO)N(C(=O)c1ccccc1)CC31CCN(C(=O)c2ccccc2)CC1`, for which the compound was classed as inactive.
The entry for `COc1ccc2c3c(n(C)c2c1)[C@H](CO)N(Cc1ccncc1)CC31CCN(C(=O)Cc2ccncc2)CC1` is “inactive”; for `CCC(=O)N1CCC2(CC1)CN(Cc1cccc(Cl)c1)[C@H](CO)c1c2c2ccc(OC)cc2n1C` it is “inactive”; for `COc1ccc(-c2ccccc2[C@H]2[C@@H](CO)N(C(=O)C3CCOCC3)[C@H]2C#N)cc1` it is “inactive”.
`COc1ccc2c3c(n(C)c2c1)[C@H](CO)N(Cc1cccnc1)CC31CN(C(=O)NC(C)C)C1`: the call was inactive.
`CC(C)(C)[S@](=O)N1Cc2cc(C(=O)NCCN3CCCCC3)nc(-c3cccc(-c4cccc(C#N)c4)c3)c2[C@@H]1CCO`: the outcome was inactive.
Turning to `C[C@@H]1CN([C@@H](C)CO)S(=O)(=O)c2ccc(C#Cc3ccncc3)cc2O[C@H]1CN(C)S(=O)(=O)c1ccc(F)cc1`, the call was inactive.
For the compound `OC[C@H]1CC[C@@H]2O[C@H](CCc3ccc(C#CCc4ccccc4)cc3)[C@@H](n3cc(-c4ccccc4)nn3)C[C@@H]2O1`, the compound was classed as inactive.
Consider `O=C(C1CCCC1)N1CC[C@@H]2[C@H]1c1cc(C3=CCCCC3)ccc1N[C@@H]2CO`, for which the outcome was inactive.
For `Cc1ccc(S(=O)(=O)N(C)C[C@@H]2OCc3ccccc3-c3c(n(C)c4ccccc34)C(=O)N([C@@H](C)CO)C[C@@H]2C)cc1` the value was “inactive”.
In the case of `COc1ccc(S(=O)(=O)N[C@@H]2CC[C@H](CCn3cc(-c4ccccc4F)nn3)O[C@@H]2CO)cc1`, the call was inactive.
For `CCCc1cn([C@H]2C[C@@H]3O[C@@H](CO)CC[C@@H]3O[C@@H]2CCc2ccc(-c3ccc(OC)cc3)cc2)nn1`, the result was inactive.
In the case of `CCCc1cn([C@H]2C[C@@H]3O[C@H](CO)CC[C@@H]3O[C@@H]2CCc2ccc(-c3ccc(OC)cc3)cc2)nn1`, the compound was classed as inactive.
For `COc1cccc(-c2cn(CC[C@@H]3CC[C@H](NS(=O)(=O)c4ccccc4Cl)[C@H](CO)O3)nn2)c1`, the result was inactive.
For `CCC(=O)N1C[C@H](C)[C@H](OC)CN(C)C(=O)c2cc(NC(=O)Nc3cccc(F)c3)ccc2OC[C@@H]1C`, the call was inactive.
As to `O=C(Nc1cccc(F)c1)N[C@@H]1CC[C@H](CCNS(=O)(=O)c2cccc(Cl)c2)O[C@H]1CO`, the compound was called inactive.
As to `C[C@H]1CN([C@@H](C)CO)C(=O)c2c(c3ccccc3n2C)-c2ccccc2CO[C@H]1CN(C)S(=O)(=O)c1ccccc1C#N`, the result was inactive.
Regarding `COc1ccc(C#Cc2ccc3c(c2)[C@@H]2[C@@H](CCN2C(=O)C2CCC2)[C@H](CO)N3)cc1`, the compound was called inactive.
On to `O=C(Nc1ccccc1F)N1CCCCN2[C@@H](CO)[C@H](c3ccc(C#Cc4cccnc4)cc3)[C@@H]2C1`, for which the outcome was inactive.
Consider `O=C(Nc1ccccc1F)N1CCCCN2[C@H](CO)[C@H](c3ccc(C#Cc4cccnc4)cc3)[C@@H]2C1`, for which the result was inactive.
With `CN1CCCCN2[C@@H](CO)[C@@H](c3ccc(-c4cccnc4)cc3)[C@@H]2C1`, the compound was called inactive.
For `COCC(=O)Nc1ccc2c(c1)C(=O)N(C)C[C@@H](OC)[C@H](C)CN(CC1CCCCC1)[C@@H](C)CO2` the value was “inactive”.
For the compound `CCCN1C[C@H](C)[C@@H](OC)CN(C)C(=O)c2cc(NC(=O)Nc3cccc(F)c3)ccc2OC[C@H]1C`, the call was inactive.
As for `CCC(=O)N[C@H]1C=C[C@H](CC(=O)NCC2CCCCC2)O[C@@H]1CO`, the compound was called inactive.
`CCC(=O)N1CCC2(CC1)CN(Cc1ccc3c(c1)OCO3)[C@@H](CO)c1c2c2ccc(OC)cc2n1C`: the result was inactive.
On to `COc1ccc2c3c([nH]c2c1)[C@H](CO)N(Cc1cccc(F)c1)CC31CCN(Cc2ccccn2)CC1`, for which the call was inactive.
For `CCCC(=O)Nc1ccc2c(c1)OC[C@@H](C)N(Cc1cc(-c3ccccc3)on1)C[C@@H](C)[C@H](OC)CN(C)C2=O`, the outcome was inactive.
For `CCCC(=O)N1CC2(C1)CN(S(=O)(=O)c1ccc(C)cc1)[C@@H](CO)c1[nH]c3cc(OC)ccc3c12` the value was “inactive”; for `COc1cccc(-c2ccc([C@H]3[C@H](CO)N4CCCCN(CC5CC5)C[C@@H]34)cc2)c1`, “inactive”; for `COc1cccc(S(=O)(=O)N(C)C[C@@H]2OCc3ccccc3-c3c(n(C)c4ccccc34)C(=O)N([C@H](C)CO)C[C@@H]2C)c1`, “inactive”.
Regarding `COc1ccc2c3c(n(C)c2c1)[C@H](CO)N(C(=O)Nc1ccc(F)cc1)CC31CCN(C(=O)c2cccnc2)CC1`, the call was inactive.
`CCCC(=O)Nc1ccc2c(c1)OC[C@@H](C)N(Cc1ccc(F)cc1)C[C@@H](C)[C@H](OC)CN(C)C2=O`: the outcome was inactive.
For `CC=Cc1ccc2n(c1=O)C[C@H]1[C@H](CO)[C@@H](C(=O)N3CCC(Cc4ccccc4)CC3)N(CCC)[C@@H]21` (mixture of isomers) the value was “inactive”.
Regarding `C[C@H](CO)N1C[C@H](C)[C@H](CN(C)S(=O)(=O)c2ccc(F)cc2)OCc2ccccc2-c2c(n(C)c3ccccc23)C1=O`, the compound was classed as inactive.
For `Cc1ccc(-c2ccccc2[C@H]2[C@@H](C#N)N(C(=O)c3cccc(F)c3)[C@H]2CO)cc1` the value was “inactive”; for `C[C@H]1CN([C@@H](C)CO)C(=O)c2c(c3ccccc3n2C)-c2ccccc2CO[C@@H]1CN(C)S(=O)(=O)c1cccc(F)c1`, “inactive”.
On to `C[C@H]1CN([C@@H](C)CO)C(=O)Cc2cc(NC(=O)Nc3ccc(C(F)(F)F)cc3)ccc2O[C@@H]1CN(C)C(=O)Nc1ccc2c(c1)OCO2`, for which the compound was classed as inactive.
For the compound `COc1ccc(NC(=O)N(C)C[C@H]2Oc3ccc(NC(=O)Nc4ccc(C(F)(F)F)cc4)cc3CC(=O)N([C@H](C)CO)C[C@@H]2C)cc1`, the compound was classed as inactive.
Consider `C[C@H](CO)N1C[C@H](C)[C@H](CN(C)CC2CC2)Oc2ccc(NC(=O)Nc3ccccc3)cc2CC1=O`, for which the result was inactive.
`C[C@H](CO)N1C[C@H](C)[C@@H](CN(C)C(=O)Nc2ccc(F)cc2)Oc2ccc(NC(=O)Nc3ccc(C(F)(F)F)cc3)cc2CC1=O`: the compound was called inactive.
Consider `C[C@@H]1CN([C@@H](C)CO)C(=O)Cc2cc(NC(=O)Nc3ccccc3)ccc2O[C@H]1CN(C)CC1CC1`, for which the compound was classed as inactive.
Turning to `C[C@H](CO)N1C[C@H](C)[C@@H](CN(C)C(=O)Nc2ccc3c(c2)OCO3)Oc2ccc(NC(=O)Nc3ccc(C(F)(F)F)cc3)cc2CC1=O`, the call was inactive.
Regarding `O=C(c1cccc(F)c1)N1CC(=O)N2[C@H](C1)[C@@H](c1ccc(-c3cccnc3)cc1)[C@@H]2CO`, the compound was classed as inactive.
For `COCC(=O)N1CCC2(CC1)CN(Cc1cccc(OC)c1)[C@@H](CO)c1[nH]c3cc(OC)ccc3c12` the value was “inactive”; for `C[C@@H]1CN([C@@H](C)CO)C(=O)c2cccc(NC(=O)c3nc4ccccc4s3)c2O[C@@H]1CN(C)C(=O)Nc1cccc2ccccc12`, “inactive”.
Regarding `Cc1ccc(-c2ccc3c(c2)O[C@@H](CN(C)C(=O)C2CCCCC2)[C@H](C)CN([C@H](C)CO)S3(=O)=O)cc1`, the compound was classed as inactive.
The entry for `N#Cc1cccc(-c2ccc3c(c2)[C@H]2[C@H](CCN2C(=O)c2ccncc2)[C@H](CO)N3)c1` is “inactive”; for `COc1cccc(CN2CC3(CN(Cc4ccccn4)C3)c3c([nH]c4cc(OC)ccc34)[C@@H]2CO)c1` it is “inactive”.
Take `COc1ccc2c3c(n(C)c2c1)[C@@H](CO)NCC31CCN(Cc2ccc(-c3ccccn3)cc2)CC1`: the call was inactive.
For `COc1cccc(CN2CC3(CN(Cc4ccccn4)C3)c3c([nH]c4cc(OC)ccc34)[C@H]2CO)c1` the value was “inactive”.
As to `COc1ccc2c3c(n(C)c2c1)[C@H](CO)N(C(=O)Nc1ccc(F)cc1)CC31CCN(Cc2ccccn2)CC1`, the compound was called inactive.
Regarding `COc1ccc(S(=O)(=O)N(C)C[C@@H]2OCc3ccccc3-c3c(n(C)c4ccccc34)C(=O)N([C@H](C)CO)C[C@H]2C)cc1`, the compound was classed as inactive.
For `C[C@@H]1CN([C@@H](C)CO)C(=O)c2c(c3ccccc3n2C)-c2ccccc2CO[C@H]1CN(C)S(=O)(=O)c1ccc(C(F)(F)F)cc1`, the outcome was inactive.
On to `O=C(c1ccccn1)N1CC[C@H]2[C@H](CO)Nc3ccc(-c4ccccc4)cc3[C@H]21`, for which the result was inactive.
Turning to `CCC(=O)N1CCC2(CC1)CN(Cc1ccc(Cl)cc1)[C@H](CO)c1[nH]c3cc(OC)ccc3c12`, the call was inactive.
The entry for `Cc1ccccc1-c1ccc(C2[C@H]3CNC[C@@H]2N3S(=O)(=O)c2cccc(F)c2)cc1` (some centres undefined) is “inactive”; for `N#C[C@@H]1[C@@H](c2ccc(C#Cc3ccc(F)cc3)cc2)[C@H](CO)N1C(=O)C1CCCC1` it is “inactive”; for `CC(C)NC(=O)N1[C@H](C#N)[C@H](c2ccc(C#CC3CCCCC3)cc2)[C@@H]1CO` it is “inactive”.
As to `N#C[C@@H]1[C@@H](c2ccc(C#CC3CCCCC3)cc2)[C@H](CO)N1C(=O)Nc1ccc(F)cc1`, the result was inactive.
With `N#C[C@@H]1[C@H](c2ccc(C#CC3CCCCC3)cc2)[C@H](CO)N1C(=O)Nc1ccc(F)cc1`, the compound was called inactive.
As for `OC[C@@H]1[C@@H](c2ccccc2)C2(CN(CCC(F)(F)F)C2)N1Cc1ccccc1`, the call was inactive.
